FMDV inh – antivirals against foot and mouth disease virus; Potency, µM (top dose mostly 57.9 µM), for inactives: top-dose activity change, negative = inhibition, most hits filed as inhibitors; hit rate 1.2% among 410,000; FMDV antiviral cell-based qHTS; calls by dose curve; tested in HEK293T cells; also: read-out not given here; potency is read from the fitted curve at half-maximal effect; nearly all actives have a fitted effect of over 45% in size
VACV mCherry inh – inhibitors of vaccinia virus infection (mCherry reporter signal); Vaccinia virus mCherry reporter infection, fluorescence; Potency, µM (doses to about 36.5 µM), for the others: at the top dose activity change, negative = inhibition, hits mostly inhibitors; hit rate 0.63% among 310,000; AID 720579; calls by dose curve; tested in A549 cells; also: potency is read from the fitted curve at half-maximal effect; nearly all actives have a fitted effect of over 35% in size
Sm TGR inh – blocks Schistosoma mansoni thioredoxin glutathione reductase | purified TGR, DTNB reduction, TNB absorbance 405 nm | Potency, µM (doses to about 114 µM), without a hit: at the top dose activity change, negative = inhibition, usual class: inhibitors | hit rate 3% among 360,000 | AID 485364; also: potency is read from the fitted curve at half-maximal effect; nearly all actives have a fitted effect of over 60% in size
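Kinetic colorimetric format: TGR-catalysed, NADPH-driven DTNB reduction monitored via TNB absorbance. Enzyme dispensed at 20 nM; compound exposure 15 min at room temperature before reaction start.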
HCV inh – blocks hepatitis C virus; Potency, µM (series often up to 41.8 µM), for inactives: at the top dose activity change, negative = inhibition, actives largely listed as inhibitors; hit rate 3.4% among 340,000; AID 651820; Huh7.5.1 HCVcc-Cre infection, luciferase reporter, 44 h; also: potency is read from the fitted curve at half-maximal effect
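A cell-based infection assay in which seeded cells (1,000 per well) receive test compound after 4 h, are inoculated with HCVcc-Cre at approximately 0.5 moi, and are incubated 44 h before luminescence detection.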
HCMV antiviral – inhibitors of human cytomegalovirus; HFF cells, HCMV-luciferase reporter, 72 h; stronger effect = lower value; activity change, negative = inhibition, % at 57.5 µM; hit rate 4.5% among 410,000; AID 1259415; in the data active = activity change below about -60%; inconclusive = no clear call, values can overlap the other calls; inactive = above about -39%
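After 16 h attachment at 37C, HFF cells received test compound and HCMV-luciferase (1 PFU/cell); reporter luminescence read 72 h later, data normalized against buffer-only and known inhibitor Salinomycin.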
Vaccinia Venus – inhibitors of vaccinia virus (Venus reporter); hit rate 0.46% among 330,000; AID 720580; Potency, µM (doses to about 36.5 µM), for inactives: at the highest dose activity change, negative = inhibition, usual class: inhibitors; Vaccinia virus Venus reporter expression, fluorescence; calls by dose curve; tested in A549 cells; also: potency is read from the fitted curve at half-maximal effect; nearly all actives have a fitted effect of over 30% in size
Numbers without * were called inactive; ! = not confirmed by another sample. Only some compounds are listed: those with a hit (about 9.3% of all), similar ones and a draw of the others. Unless noted, calls follow the shape of the dose curve; as a rule, active = well fitted curve in the direction sought with a large enough effect; inconclusive = small, poorly fitted or top-dose-only effect, or another doubt; inactive = no such curve, though single readings can be large; an effect the other way counts as inactive or inconclusive. % is scaled to controls: 0 for no effect and ±100 for the full control effect.

Screening O=C(NC1(Cc2ccccc2)CCN(CCCc2ccccc2)C1=O)c1ccccc1 (stereo not given) returned FMDV inh 1.0%, VACV mCherry inh inactive, Sm TGR inh -2.8%, HCV inh inconclusive, HCMV antiviral -98.1* and Vaccinia Venus inconclusive.
`CN(C1CCCCC1)S(=O)(=O)c1ccc(NC(=O)C2CCCCC2)cc1` gave FMDV inh -22.3%, Sm TGR inh -19.2%, HCV inh 14.1µM* and HCMV antiviral 23.3.
Screening C/C(=N/NC(=O)c1ccc(C(C)(C)C)cc1)c1ccccn1 returned FMDV inh -10.2%, VACV mCherry inh 2.82µM*, HCV inh 3.55µM*, HCMV antiviral -98.0* and Vaccinia Venus inconclusive.
Cn1cccc1/C=C1\C(=O)NC(=O)N(Cc2ccco2)C1=O was read as FMDV inh 0.0%, Sm TGR inh 39.8µM*, HCV inh 14.4% and HCMV antiviral inconclusive.
Screening CCCN1CCN(CC2=C(C(=O)OCC)C(c3cccc(OC)c3OC)NC(=O)N2)CC1 (stereo not given) returned FMDV inh -10.0%, VACV mCherry inh -2.1%, Sm TGR inh 89.1µM*, HCMV antiviral -2.8 and Vaccinia Venus 6.2%.
`CSc1ccc(C(=O)C2CCCN(Cc3cc4ccccc4[nH]3)C2)cc1` (stereo not given) gave FMDV inh inconclusive, VACV mCherry inh inconclusive, Sm TGR inh -8.7%, HCV inh inconclusive, HCMV antiviral -8.6 and Vaccinia Venus -22.3%.
Screening COc1ccc(C(=O)N/N=C/c2sc(=O)n(Cc3cccc(C(=O)O)c3)c2Cl)cc1 returned FMDV inh -14.8%, Sm TGR inh 22.4µM*, HCV inh 9.1% and HCMV antiviral 0.0.
Screening Cc1cc(C)n(-c2ccc(C(=O)Nc3ccc(N4CCOCC4)cc3)cc2)n1 returned FMDV inh 3.8%, Sm TGR inh 7.2%, HCV inh 9.2%, HCMV antiviral -32.1 and Vaccinia Venus inconclusive.
`CS(=O)(=O)Nc1ccccc1C(=O)Nc1cccc(Cl)c1` gave VACV mCherry inh inconclusive, Sm TGR inh -4.2%, HCV inh -4.3%, HCMV antiviral -67.4* and Vaccinia Venus -22.6%.
For Cc1cnc(NC(=O)c2ccc3c(c2)OCCO3)s1 the results were FMDV inh 10µM*, Sm TGR inh -9.4%, HCV inh 2.0% and HCMV antiviral -79.7*.
For COc1ccc(NC(=O)Cn2nnc3sc4c(c3c2=O)CC(C)(C)OC4)cc1 the results were FMDV inh -21.6%, Sm TGR inh -12.0%, HCV inh -22.2% and HCMV antiviral -14.2.
For COc1ccc([C@H]2C[C@H](O)[C@@H](n3cc(COC(=O)c4ccccc4)nn3)CN2CC2CCCCC2)cc1 the results were FMDV inh inconclusive, VACV mCherry inh -26.0%, HCMV antiviral -89.6* and Vaccinia Venus inconclusive.
For COCc1c(C(=O)N/N=C/c2ccco2)nnn1-c1nonc1N the results were FMDV inh 5.3%, VACV mCherry inh 3.5%, Sm TGR inh -7.4%, HCV inh 0.8%, HCMV antiviral -29.3 and Vaccinia Venus -0.5%.
`CCOC(=O)c1ccc(NC=C2C(=O)OC3(CCCCC3)OC2=O)cc1` gave FMDV inh -3.4%, VACV mCherry inh -7.1%, Sm TGR inh 1.8%, HCV inh -3.2%, HCMV antiviral -21.8 and Vaccinia Venus -12.4%.
For Cc1ccc(-c2noc(CCCC(=O)Nc3cccnc3)n2)cc1 the results were FMDV inh inconclusive, VACV mCherry inh -14.5%, Sm TGR inh -6.9%, HCV inh -56.7%, HCMV antiviral -63.1* and Vaccinia Venus inconclusive.
`OCCCc1nc2n(n1)C(c1ccccc1)C=C(c1ccccc1)N2` (stereo not given) gave FMDV inh -15.1%, VACV mCherry inh inconclusive, Sm TGR inh 25.1µM*, HCV inh 17.6% and Vaccinia Venus -29.0%.
For COCCNc1nc2cc(-c3ccsc3)sc2c(=O)n1C the results were FMDV inh -0.2%, VACV mCherry inh -0.5%, HCMV antiviral 45.4 and Vaccinia Venus inconclusive.

Source: PubChem BioAssay (National Center for Advancing Translational Sciences (NCATS))
